Experimental data published in PubChem BioAssay (NCI).
This is part of a sample that, as a whole, favours compounds with a hit. Of some 83,000 tested, about 20% had one in any assay.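 Each cell line was grown in a 96-well plate and treated with one concentration of compound for 48 hours. Values below 10 were considered active.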 Activity calls are given as the source filed them. Where a SMILES comes first, the peptide text is derived from it. Bridges are numbered along the chain shown (N, C = ends). [ ]: non-standard residue; d: D form. The star is where a group is joined. ξ: configuration not given here. ξNMePhe(4-NMe2) = CNC(Cc1ccc(N(C)C)cc1)C(=O)O; Picolinoyl(3-OH) = O=C(c1ncccc1O)*; ξPip(4-oxo) = O=C1CCNC(C(=O)O)C1; Phg = N[CH](C(=O)O)c1ccccc1; Abu = CC[CH](N)C(=O)O

Tests used:
Assay in all cases: NCI-60 one-dose screen, 48 h (100 = growth as untreated, 0 = no growth, -100 = all killed)
SK-MEL-2 melanoma = details: 10 µM
EKVX NSCLC = details: 10 µM
SN12C renal = details: 10 µM
UO-31 renal = details: 10 µM
TK-10 renal = details: 10 µM unless noted
ACHN renal = details: 10 µM
CAKI-1 renal = details: 10 µM
CCRF-CEM leukemia = details: 10 µM
MOLT-4 leukemia = details: 10 µM
SR leukemia = details: 10 µM
RPMI-8226 leukemia = details: 10 µM
OVCAR-5 ovarian = details: 10 µM
OVCAR-4 ovarian = details: 10 µM
SK-OV-3 ovarian = details: 10 µM
IGROV1 ovarian = details: 10 µM
OVCAR-3 ovarian = details: 10 µM
NCI/ADR-RES ovarian = details: 10 µM
OVCAR-8 ovarian = details: 10 µM
HS 578T breast = details: 10 µM
A498 renal = details: 10 µM

Measured: growth

CO[C@H]1C[C@@H]2CC[C@@H](C)[C@@](O)(O2)C(=O)C(=O)N2CCCC[C@H]2C(=O)O[C@H]([C@H](C)C[C@@H]2CC[C@@H](O)[C@H](OC)C2)CC(=O)[C@H](C)C=C(C)[C@@H](O)[C@@H](OC)C(=O)[C@H](C)C[C@H](C)/C=C/C=C/C=C1C
inactive: SK-MEL-2 melanoma 75.8% | EKVX NSCLC 36.5% | SN12C renal 74.2% | UO-31 renal 26.3% | TK-10 renal 71.7% | ACHN renal 59.3% | CAKI-1 renal 52.2% | CCRF-CEM leukemia 30.6% | MOLT-4 leukemia 37.4% | SR leukemia 23.7% | RPMI-8226 leukemia 23.8% | OVCAR-4 ovarian 33.3% | SK-OV-3 ovarian 45.1% | IGROV1 ovarian 11.9% | OVCAR-3 ovarian 55.1%
active: OVCAR-5 ovarian -6.29% | NCI/ADR-RES ovarian -10.4%

CCC1NC(=O)C(NC(=O)c2ncccc2O)C(C)OC(=O)C(c2ccccc2)NC(=O)C2CC(=O)CCN2C(=O)C(Cc2ccc(N(C)C)cc2)N(C)C(=O)C2CCCN2C1=O (stereo not given) (tested in a mixture with another compound) ({Picolinoyl(3-OH)}-T[Abu]P[ξNMePhe(4-NMe2)][ξPip(4-oxo)][Phg]; ester 1-C; configuration not given here)
inactive: SK-MEL-2 melanoma 95.9% | EKVX NSCLC 41% | SN12C renal 75% | UO-31 renal 90.8% | TK-10 renal 91% | ACHN renal 47.5% | CAKI-1 renal 50.8% | CCRF-CEM leukemia 32% | MOLT-4 leukemia 42.2% | SR leukemia 52.1% | RPMI-8226 leukemia 34.1% | OVCAR-4 ovarian 48.1% | SK-OV-3 ovarian 95.5% | IGROV1 ovarian 64% | OVCAR-3 ovarian 63.1% | NCI/ADR-RES ovarian 179%
active: OVCAR-5 ovarian -21.3%

CC1(O)CCCCC1O (stereo not given)
inactive: SK-MEL-2 melanoma 91.8% | EKVX NSCLC 114% | SN12C renal 95.1% | UO-31 renal 79.3% | TK-10 renal 125% | ACHN renal 102% | CAKI-1 renal 102% | CCRF-CEM leukemia 107% | MOLT-4 leukemia 103% | SR leukemia 103% | RPMI-8226 leukemia 98.6% | OVCAR-8 ovarian 105% | OVCAR-5 ovarian 103% | SK-OV-3 ovarian 101% | IGROV1 ovarian 90.9% | OVCAR-3 ovarian 120% | HS 578T breast 102% | NCI/ADR-RES ovarian 105%

C/C=C/CC(C)C(O)C1C(=O)NC(CC)C(=O)N(C)CC(=O)N(C)C(CC(C)C)C(=O)NC(C(C)C)C(=O)N(C)C(CC(C)C)C(=O)NC(C)C(=O)NC(C)C(=O)N(C)C(CC(C)C)C(=O)N(C)C(CC(C)C)C(=O)N(C)C(C(C)C)C(=O)N1C (stereo not given)
active: SK-MEL-2 melanoma -36.5% | A498 renal -5.73% | MOLT-4 leukemia -4.07% | SR leukemia -0.0306%
inactive: EKVX NSCLC 26.7% | SN12C renal 27.4% | UO-31 renal 24.1% | TK-10 renal 31.3% | ACHN renal 16.8% | CAKI-1 renal 31% | OVCAR-8 ovarian 38.1% | OVCAR-5 ovarian 32% | OVCAR-4 ovarian 29.9% | SK-OV-3 ovarian 40.4% | IGROV1 ovarian 43.9% | OVCAR-3 ovarian 17.4% | HS 578T breast 45.8% | NCI/ADR-RES ovarian 31.9%

CCCNC(=O)c1ccc(S(N)(=O)=O)cc1
inactive: SK-MEL-2 melanoma 120% | EKVX NSCLC 112% | SN12C renal 107% | UO-31 renal 107% | TK-10 renal 119% | ACHN renal 101% | CAKI-1 renal 110% | CCRF-CEM leukemia 81.6% | MOLT-4 leukemia 109% | RPMI-8226 leukemia 96.9% | OVCAR-8 ovarian 122% | OVCAR-5 ovarian 89.7% | OVCAR-4 ovarian 84.3% | SK-OV-3 ovarian 105% | IGROV1 ovarian 135% | OVCAR-3 ovarian 113% | NCI/ADR-RES ovarian 99.5%

C#CCSc1nnnn1-c1ccc(Br)c(C)c1
inactive: SK-MEL-2 melanoma 86.9% | EKVX NSCLC 35.7% | SN12C renal 71.8% | TK-10 renal 111% | ACHN renal 92.5% | A498 renal 124% | CCRF-CEM leukemia 87.5% | MOLT-4 leukemia 88.4% | SR leukemia 74.4% | RPMI-8226 leukemia 62.1% | OVCAR-8 ovarian 82.5% | OVCAR-5 ovarian 90% | OVCAR-4 ovarian 80.8% | SK-OV-3 ovarian 105% | OVCAR-3 ovarian 106% | HS 578T breast 78.2% | NCI/ADR-RES ovarian 84.6%
active: UO-31 renal -93.1% | IGROV1 ovarian -28.7%

NC(=O)NC(=O)c1ccc(Cl)cc1
inactive: SK-MEL-2 melanoma 92.2% | EKVX NSCLC 101% | SN12C renal 104% | UO-31 renal 77% | TK-10 renal 100% | ACHN renal 105% | CAKI-1 renal 94.1% | A498 renal 102% | SR leukemia 88.9% | OVCAR-8 ovarian 106% | OVCAR-5 ovarian 113% | SK-OV-3 ovarian 103% | IGROV1 ovarian 92.6% | OVCAR-3 ovarian 125% | HS 578T breast 97.9% | NCI/ADR-RES ovarian 107%

C/C(O)=C(\C=N\C(N)=S)C(=O)Nc1ccccc1
inactive: SK-MEL-2 melanoma 107% | EKVX NSCLC 106% | SN12C renal 94.1% | UO-31 renal 91.5% | TK-10 renal 124% | ACHN renal 103% | CAKI-1 renal 97.8% | A498 renal 98.6% | MOLT-4 leukemia 103% | SR leukemia 91.7% | OVCAR-8 ovarian 99.7% | OVCAR-5 ovarian 113% | OVCAR-4 ovarian 101% | SK-OV-3 ovarian 100% | IGROV1 ovarian 103% | OVCAR-3 ovarian 108% | NCI/ADR-RES ovarian 110%

O=C1C=C(O)C(=O)C=C1O
inactive: SK-MEL-2 melanoma 107% | EKVX NSCLC 102% | SN12C renal 107% | UO-31 renal 79.2% | TK-10 renal 102% | ACHN renal 97.2% | CAKI-1 renal 97.4% | A498 renal 92.4% | MOLT-4 leukemia 91.3% | OVCAR-8 ovarian 103% | OVCAR-5 ovarian 108% | OVCAR-4 ovarian 118% | SK-OV-3 ovarian 87.9% | IGROV1 ovarian 111% | OVCAR-3 ovarian 107% | NCI/ADR-RES ovarian 101%
